In PubChem BioAssay (NCATS):
Several values for one entry are separate records, joined by “and”; a condition that tells them apart may be missing. Identical values can stand only once. Inconclusive results are not listed. The list shows a part of the results. Activity calls are given as the source filed them. Unless noted, calls come from the whole dose curve; as a rule, active = well fitted curve in the direction sought with a large enough effect; inconclusive = small, poorly fitted or top-dose-only effect, or another doubt; inactive = no such curve, though single readings can be large; an effect the other way counts as inactive or inconclusive.

Experiments:
[1] = AP1 Signaling Pathway (AID 357; active = well fitted curve in either direction with a large enough effect, not every such curve was filed as active;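 note: ME-180 reporter cells stimulated with EGF at its EC50 level; % is set by controls: 0 for no effect and ±100 for the full control effect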); conditions: ME-180 AP-1-bla reporter, EGF-induced, beta-lactamase ratio, 5 h; at 7.69 µM (top of the series) unless noted
Procedure, shortened: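 Cells are seeded overnight, exposed to compound titrations and an EC50 level of EGF for 5 hours at 37 °C, then loaded with CCF4 dye for 2.5 hours. Beta-lactamase activity under the AP-1 element is read as a blue/green ratio.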

[2] = molecular target: Cytochrome P450 1A2 (Homo sapiens) (UniProt P05177); assay: p450-cyp1a2 (AID 410; calls by dose curve; note: potency is the fitted concentration of half-maximal effect;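 for activity change, negative = inhibition: -100% = full effect of reference inhibitor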)
Chain of Cytochrome P450 1A2 (Homo sapiens) (P05177 whole entry, looked up): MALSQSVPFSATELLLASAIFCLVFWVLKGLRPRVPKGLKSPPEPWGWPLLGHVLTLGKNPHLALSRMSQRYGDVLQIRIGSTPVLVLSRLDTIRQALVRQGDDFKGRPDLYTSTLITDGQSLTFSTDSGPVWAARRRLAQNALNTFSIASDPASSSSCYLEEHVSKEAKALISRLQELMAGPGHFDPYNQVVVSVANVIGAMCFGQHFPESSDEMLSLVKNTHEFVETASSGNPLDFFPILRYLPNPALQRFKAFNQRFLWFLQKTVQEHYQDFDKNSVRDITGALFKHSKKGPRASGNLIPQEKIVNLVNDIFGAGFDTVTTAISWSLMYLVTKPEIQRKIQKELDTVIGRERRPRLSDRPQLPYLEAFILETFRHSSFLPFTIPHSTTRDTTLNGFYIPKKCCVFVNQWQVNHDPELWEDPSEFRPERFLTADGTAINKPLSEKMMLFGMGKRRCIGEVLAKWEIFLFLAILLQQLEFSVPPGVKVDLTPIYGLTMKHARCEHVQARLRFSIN
Procedure, shortened: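 Inhibition was calculated relative to 57 uM furafylline (full inhibition). The reaction used human CYP1A2 at 20nM with Luciferin-ME at its Km, 100uM, driven by an NADPH-regenerating system for 60 min at room temperature.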

[3] = Stat Signaling Pathway (AID 446; active = well fitted curve in either direction with a large enough effect, not every such curve was filed as active;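 note: ME-180 cervical cancer cells given 40 pM IL-6 alongside compound; SIE-controlled beta-lactamase reporter measured as 460/530 nm FRET emission ratio; % is set by controls: 0 for no effect and ±100 for the full control effect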); conditions: ME-180 SIE beta-lactamase reporter, IL-6 stimulated, 5 h; at 7.69 µM (top of the series) unless noted
Procedure, shortened: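 Reporter line: ME-180 cervical carcinoma, SIE-beta-lactamase. Treatment: compound with 40 pM IL-6, 5 hrs, 37 C, in low-serum OPTI-MEM with 10 mM HEPES pH 7.3. Detection: 460/530 nm fluorescence.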

[4] = molecular target: Glucocorticoid receptor (Homo sapiens) (UniProt P04150); assay: GR-GFP Redistribution (AID 450;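 active = compounds whose dose series gives a full or clear partial fitted curve of increased nuclear translocation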; note: potency is the fitted concentration of half-maximal effect); conditions: U2OS GR-GFP nuclear translocation, laser cytometry, 2 h
Chain of Glucocorticoid receptor (Homo sapiens) (P04150 whole entry, looked up, the tested form may be a part): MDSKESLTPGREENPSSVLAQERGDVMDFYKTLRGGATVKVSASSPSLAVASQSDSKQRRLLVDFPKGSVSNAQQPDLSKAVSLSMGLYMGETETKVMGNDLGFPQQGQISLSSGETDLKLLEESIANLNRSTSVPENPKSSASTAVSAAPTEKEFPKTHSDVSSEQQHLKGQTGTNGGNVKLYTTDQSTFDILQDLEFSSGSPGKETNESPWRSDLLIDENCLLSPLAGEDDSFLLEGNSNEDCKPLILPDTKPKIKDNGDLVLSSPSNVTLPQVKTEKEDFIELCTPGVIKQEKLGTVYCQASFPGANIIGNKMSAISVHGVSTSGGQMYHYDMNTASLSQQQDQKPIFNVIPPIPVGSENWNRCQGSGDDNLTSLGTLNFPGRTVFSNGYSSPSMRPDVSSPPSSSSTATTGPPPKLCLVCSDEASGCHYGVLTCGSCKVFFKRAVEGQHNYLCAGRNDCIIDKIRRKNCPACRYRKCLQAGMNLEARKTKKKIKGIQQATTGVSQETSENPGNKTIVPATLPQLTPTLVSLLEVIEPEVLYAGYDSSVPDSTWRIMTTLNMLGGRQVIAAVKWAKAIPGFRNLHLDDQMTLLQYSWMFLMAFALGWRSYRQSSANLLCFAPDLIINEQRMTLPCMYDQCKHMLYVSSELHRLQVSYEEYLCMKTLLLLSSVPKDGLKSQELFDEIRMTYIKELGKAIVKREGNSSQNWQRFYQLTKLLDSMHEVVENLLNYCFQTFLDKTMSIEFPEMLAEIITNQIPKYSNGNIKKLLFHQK

[5] = molecular target: Glucocorticoid receptor (Homo sapiens) (UniProt P04150); assay: GR-EFC Redistribution (AID 451; calls by dose curve; note: potency is the fitted concentration of half-maximal effect); conditions: CHO-K1 GR-EFC translocation, beta-gal luminescence, 2 h
Procedure, shortened: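 CHO-K1 cells stably expressing nuclear-localized β-gal enzyme acceptor and GR fused C-terminally to the enzyme donor fragment; ligand-driven nuclear translocation restores β-gal by complementation. Compounds titrated up to 46 uM final, 2 h at 37 °C; luminescence read.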

[6] = molecular target: Mitogen-activated protein kinase 10 (Mus musculus) (UniProt Q61831); assay: JNK3 AlphaScreen Assay (AID 530; active = well fitted curve in either direction with a large enough effect, not every such curve was filed as active;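 note: kinase came from lysate of stimulated human HepG2 cells; signal reports phosphorylation of biotinylated GST-cJun 1-79 at Ser73 with 10 µM ATP; % is set by controls: 0 for no effect and ±100 for the full control effect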)
Procedure, shortened: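 JNK3 came from HepG2 lysates pre-activated with IL-1beta and TNF-alpha and phosphorylated biotinylated GST-cJun (1-79) at 10 uM ATP, pH 7.6, room temperature. Compounds were titrated. AlphaScreen signal used anti-phospho-cJun (Ser73) antibody.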

[7] = molecular target: Cytochrome P450 3A4 (Homo sapiens) (UniProt P08684); assay: qHTS Assay for Activators of Cytochrome P450 3A4 (AID 885); note: nearly all actives have a fitted effect of over 65% in size
Procedure, shortened: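 Signal was normalized against complete inhibition by 57 uM ketoconazole. The reaction used 20nM CYP3A4 with 25uM Luciferin-PPXE, 10-min compound preincubation and a 60-min NADPH-supported step at RT.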

[8] = molecular target: Cytochrome P450 2D6 (Homo sapiens) (UniProt P10635); assay: qHTS Assay for Inhibitors and Substrates of Cytochrome P450 2D6 (AID 891); note: potency is the fitted concentration of half-maximal effect; nearly all actives have a fitted effect of over 60% in size
Procedure, shortened: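 Human CYP2D6 (5 nM) with 30 uM Luciferin-ME EGE (at Km) in 100 mM KPO4, compound preincubated 10 min, then NADPH regeneration system for 60 min at room temperature. Luciferin read by luminescence; normalized to 1.43 uM quinidine.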

[9] = molecular target: Cytochrome P450 2C19 (Homo sapiens) (UniProt P33261); assay: qHTS Assay for Inhibitors and Substrates of Cytochrome P450 2C19 (AID 899); note: potency is the fitted concentration of half-maximal effect; nearly all actives have a fitted effect of over 60% in size
Chain of Cytochrome P450 2C19 (Homo sapiens) (P33261 whole entry, looked up): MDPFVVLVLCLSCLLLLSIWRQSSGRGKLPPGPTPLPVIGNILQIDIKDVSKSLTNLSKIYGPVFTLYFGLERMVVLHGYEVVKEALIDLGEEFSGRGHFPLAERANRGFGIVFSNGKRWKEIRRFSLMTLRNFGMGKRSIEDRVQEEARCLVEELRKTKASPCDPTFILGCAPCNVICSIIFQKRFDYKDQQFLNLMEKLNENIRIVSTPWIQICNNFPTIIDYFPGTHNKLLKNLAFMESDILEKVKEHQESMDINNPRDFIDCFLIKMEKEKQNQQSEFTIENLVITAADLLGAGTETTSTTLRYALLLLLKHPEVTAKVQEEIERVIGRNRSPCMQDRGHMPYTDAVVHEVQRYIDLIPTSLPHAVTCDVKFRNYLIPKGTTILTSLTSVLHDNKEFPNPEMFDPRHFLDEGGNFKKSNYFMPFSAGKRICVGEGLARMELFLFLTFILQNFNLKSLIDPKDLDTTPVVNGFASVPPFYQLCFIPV
Procedure, shortened: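 In 50mM KPO4, the reaction held 5nM enzyme and KM-level (10uM) Luciferin-H EGE; it ran 60 min at 37C after NADPH regeneration and a 10 min compound preincubation. Luminescence values were scaled to 57uM ketoconazole as complete inhibition.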

[10] = NFAT Signaling Pathway (AID 444; active = well fitted curve in either direction with a large enough effect, not every such curve was filed as active;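 note: carbachol stimulus at about its EC50 of 1 µM final; % is set by controls: 0 for no effect and ±100 for the full control effect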); conditions: Jurkat NFAT-bla M1, carbachol, beta-lactamase ratio, 5 h; at 7.69 µM (top of the series) unless noted
Procedure, shortened: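 Jurkat cells carrying an NFAT-driven β-lactamase reporter and co-transfected muscarinic M1 receptor were treated with compound plus carbachol (1 uM final, an EC50 level) for 5 h at 37 °C. CCF4 loading followed for 1 h at RT; 460/530 nm ratio gave %activity.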

[11] = molecular target: 3',5'-cyclic-AMP phosphodiesterase 4B (Homo sapiens) (UniProt Q07343); assay: qHTS Assay for Inhibitors of PDE-IV (AID 607; active = well fitted activation curve with a large enough effect in the main read-out, with a control signal flat, not every such curve was filed as active; note: % of control where 0% means no effect)
Chain of 3',5'-cyclic-AMP phosphodiesterase 4B (Homo sapiens) (Q07343 whole entry, looked up): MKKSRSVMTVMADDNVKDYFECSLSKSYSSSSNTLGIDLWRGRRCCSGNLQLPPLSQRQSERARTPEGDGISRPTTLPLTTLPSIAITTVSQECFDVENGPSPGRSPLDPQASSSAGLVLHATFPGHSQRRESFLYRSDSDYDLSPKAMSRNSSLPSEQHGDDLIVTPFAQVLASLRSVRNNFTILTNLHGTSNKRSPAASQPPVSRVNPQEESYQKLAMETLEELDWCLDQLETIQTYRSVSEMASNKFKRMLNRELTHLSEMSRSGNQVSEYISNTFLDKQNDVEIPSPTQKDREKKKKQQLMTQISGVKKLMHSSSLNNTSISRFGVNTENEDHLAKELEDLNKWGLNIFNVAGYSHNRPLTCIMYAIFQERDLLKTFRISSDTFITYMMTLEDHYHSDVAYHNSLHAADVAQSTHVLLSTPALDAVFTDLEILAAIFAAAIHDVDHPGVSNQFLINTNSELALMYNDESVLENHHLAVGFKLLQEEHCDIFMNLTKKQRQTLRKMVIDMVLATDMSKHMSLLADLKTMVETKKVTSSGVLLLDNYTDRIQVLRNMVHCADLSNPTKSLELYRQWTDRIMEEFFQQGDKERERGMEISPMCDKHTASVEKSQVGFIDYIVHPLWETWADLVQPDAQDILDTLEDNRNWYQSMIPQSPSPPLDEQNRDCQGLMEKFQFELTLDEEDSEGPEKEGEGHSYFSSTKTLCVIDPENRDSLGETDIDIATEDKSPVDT
Procedure, shortened: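 Cell-based read-out of cAMP via a modified cyclic nucleotide-gated channel and membrane potential dye (535/590 nm) in HEK293 cells expressing PDE4 endogenously. Compounds tested up to 22.9 uM final; 100 uM RO 20-1724 reference.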

[12] = molecular target: Guanine nucleotide-binding protein G(i) subunit alpha-1 (Homo sapiens) (UniProt P63096); assay: qHTS Assay for Inhibitors of RGS12 GoLoco Motif Activity (Green Fluorophore) (AID 879);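 note: 0% = labeled peptide with Gαi1 and full inhibition = labeled peptide alone without protein; negative values mean loss of peptide binding seen as reduced polarization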
Chain of Guanine nucleotide-binding protein G(i) subunit alpha-1 (Homo sapiens) (P63096 whole entry, looked up): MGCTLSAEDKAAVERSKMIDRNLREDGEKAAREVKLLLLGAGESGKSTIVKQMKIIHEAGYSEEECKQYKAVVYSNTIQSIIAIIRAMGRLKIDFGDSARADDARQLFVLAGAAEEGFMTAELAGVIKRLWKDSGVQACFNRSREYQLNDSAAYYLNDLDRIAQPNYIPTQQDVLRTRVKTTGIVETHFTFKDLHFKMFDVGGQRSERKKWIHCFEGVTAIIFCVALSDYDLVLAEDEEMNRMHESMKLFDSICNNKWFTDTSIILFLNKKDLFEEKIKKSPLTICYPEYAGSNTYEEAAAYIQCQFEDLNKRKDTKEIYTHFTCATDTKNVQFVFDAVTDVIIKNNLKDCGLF
Procedure, shortened: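 Fluorescence polarization assay: 50 nM Gαi1 with 10 nM FITC-labeled RGS12 GoLoco peptide in 10 mM Tris pH 7.5, 150 mM NaCl, 0.1 mM GDP, 0.05% NP40, 10 min at room temperature with compound.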

[13] = qHTS Assay for Identification of Small Molecule Agonists for Thrombopoietin (TPO) Signaling Pathway (AID 917); note: % is set by controls: 0 for no effect and ±100 for the full control effect
Procedure, shortened: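 IL-3-dependent murine pro-B Ba/F3 cells, stably transfected with human TPO receptor and GpIIb-promoter luciferase, are incubated 24 hrs at 37 C with test compound and 26 pM TPO; luciferase signal is read after 10 min at room temperature.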

[14] = molecular target: Muscarinic acetylcholine receptor M1 (Rattus norvegicus) (UniProt P08482); assay: qHTS Assay for Antagonists of Acetylcholine Muscarinic M1 Receptor: Measurement of IP-One Response (AID 944); note: nearly all actives have a fitted effect of over 75% in size
Chain of Muscarinic acetylcholine receptor M1 (Rattus norvegicus) (P08482 whole entry, looked up): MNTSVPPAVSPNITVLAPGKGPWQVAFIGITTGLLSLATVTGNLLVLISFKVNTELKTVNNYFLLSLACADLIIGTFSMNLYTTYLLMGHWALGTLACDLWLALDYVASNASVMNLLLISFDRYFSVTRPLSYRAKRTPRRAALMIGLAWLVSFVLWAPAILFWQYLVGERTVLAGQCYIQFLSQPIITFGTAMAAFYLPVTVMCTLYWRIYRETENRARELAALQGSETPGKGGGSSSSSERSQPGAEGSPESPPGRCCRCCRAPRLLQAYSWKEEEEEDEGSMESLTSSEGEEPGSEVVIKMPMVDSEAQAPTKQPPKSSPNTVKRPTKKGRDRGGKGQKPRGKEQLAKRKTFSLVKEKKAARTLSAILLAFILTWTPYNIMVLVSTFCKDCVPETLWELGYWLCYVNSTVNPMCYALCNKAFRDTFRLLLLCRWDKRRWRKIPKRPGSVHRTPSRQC
Procedure, shortened: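 Steps: plate transfected CHO-M1 cells overnight; add test compound, 10 min; add carbachol (200 nM, EC80) in stimulation buffer with LiCl; incubate 30 min; add labelled IP1 tracer and anti-IP1 antibody in lysis buffer; read HTRF after 10 min.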

[15] = molecular target: Pyruvate kinase (Leishmania mexicana) (UniProt Q27686); assay: qHTS Validation Assay for Inhibitors of Leishmania Mexicana Pyruvate Kinase (AID 945);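 note: 0% = DMSO only neutral control wells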
Chain of Pyruvate kinase (Leishmania mexicana) (Q27686 2-499 E452W): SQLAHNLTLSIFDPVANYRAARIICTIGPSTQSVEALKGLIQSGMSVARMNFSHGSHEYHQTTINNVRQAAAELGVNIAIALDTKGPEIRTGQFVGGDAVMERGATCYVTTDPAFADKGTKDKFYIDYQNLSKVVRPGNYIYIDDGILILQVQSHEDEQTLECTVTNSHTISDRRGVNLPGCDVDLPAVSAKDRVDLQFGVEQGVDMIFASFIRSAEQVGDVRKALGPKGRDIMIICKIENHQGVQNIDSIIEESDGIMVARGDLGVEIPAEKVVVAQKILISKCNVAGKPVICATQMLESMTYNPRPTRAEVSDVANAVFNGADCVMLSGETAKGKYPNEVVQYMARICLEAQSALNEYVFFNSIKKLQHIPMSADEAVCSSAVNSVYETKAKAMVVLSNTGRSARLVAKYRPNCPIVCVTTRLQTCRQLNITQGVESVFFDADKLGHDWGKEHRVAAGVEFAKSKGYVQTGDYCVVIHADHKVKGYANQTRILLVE
Procedure, shortened: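 Purified LmPYK (E451W mutant, 0.2 nM) was incubated 1 h at room temperature with 0.5 mM PEP and 0.1 mM ADP in 50 mM imidazole pH 7.2, 50 mM KCl, 7 mM MgCl2; ATP formed was read by PKLight luminescence, normalized to DMSO wells.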

[16] = molecular target: Pyruvate kinase PKM (Homo sapiens) (UniProt P14618); assay: qHTS Assay for Activators of Human Muscle Pyruvate Kinase (AID 954; active = well fitted curve in the direction sought with a large enough effect, not every such curve was filed as active;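 note: 0% = uninhibited enzyme and -100% = no enzyme or full thiadiazolimine inhibition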)
Chain of Pyruvate kinase PKM (Homo sapiens) (P14618 whole entry, looked up): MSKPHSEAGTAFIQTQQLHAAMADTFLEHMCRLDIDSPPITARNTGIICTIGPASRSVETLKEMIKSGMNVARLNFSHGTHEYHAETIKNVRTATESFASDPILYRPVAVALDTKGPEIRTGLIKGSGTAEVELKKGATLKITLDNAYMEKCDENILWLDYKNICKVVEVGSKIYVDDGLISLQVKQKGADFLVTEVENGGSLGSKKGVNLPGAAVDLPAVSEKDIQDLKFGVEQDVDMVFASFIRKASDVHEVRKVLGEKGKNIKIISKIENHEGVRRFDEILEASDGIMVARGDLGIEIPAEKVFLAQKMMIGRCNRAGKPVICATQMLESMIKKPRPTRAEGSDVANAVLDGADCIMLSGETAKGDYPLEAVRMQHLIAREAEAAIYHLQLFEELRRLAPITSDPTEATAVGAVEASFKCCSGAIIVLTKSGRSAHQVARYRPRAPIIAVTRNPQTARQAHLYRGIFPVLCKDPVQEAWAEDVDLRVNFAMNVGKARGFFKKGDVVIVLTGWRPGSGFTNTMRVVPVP
Procedure, shortened: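 Human PKM2 activity is measured as ATP generation, detected by luciferase-coupled luminescence. The enzyme (0.1 nM) acts on 0.5 mM PEP and 0.1 mM ADP for 1 h at ambient temperature; data are normalized to uninhibited and full-inhibition wells.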

[17] = molecular target: Alpha-galactosidase A (Homo sapiens) (UniProt P06280); assay: Counterscreen for Glucocerebrosidase Inhibitors: qHTS Assay for Human alpha-Galactosidase at pH 4.5 (AID 992); note: 0% is about no effect
Chain of Alpha-galactosidase A (Homo sapiens) (P06280 whole entry, looked up): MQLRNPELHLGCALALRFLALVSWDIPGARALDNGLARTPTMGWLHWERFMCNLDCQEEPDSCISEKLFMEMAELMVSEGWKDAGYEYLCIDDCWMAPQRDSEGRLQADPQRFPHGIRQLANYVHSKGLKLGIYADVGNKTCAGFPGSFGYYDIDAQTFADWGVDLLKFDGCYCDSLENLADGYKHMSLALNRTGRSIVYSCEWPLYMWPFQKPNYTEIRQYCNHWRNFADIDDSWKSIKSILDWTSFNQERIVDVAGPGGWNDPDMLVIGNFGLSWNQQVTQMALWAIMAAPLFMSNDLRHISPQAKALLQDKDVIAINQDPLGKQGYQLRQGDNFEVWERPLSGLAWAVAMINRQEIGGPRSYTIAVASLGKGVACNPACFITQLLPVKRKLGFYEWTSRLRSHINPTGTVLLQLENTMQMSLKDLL
Procedure, shortened: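 Quantitative HTS: compounds tested from 0.7 nM up to 77 uM against 2 nM enzyme with 80 uM 4-MU alpha-D-galactopyranoside. The 20 min room-temperature reaction is stopped with 1M NaOH/1M glycine, pH 10.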

[18] = molecular target: alpha-glucosidase (Oryza sativa, rice) (UniProt Q653V4); assay: Counterscreen for Glucocerebrosidase Inhibitors: qHTS Assay for Rice alpha-Glucosidase at pH 5.0 (AID 997); note: potency is the fitted concentration of half-maximal effect;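 for activity change, negative = inhibition: 0% = full activity with enzyme and -100% = basal without enzyme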
Procedure, shortened: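 Rice alpha-glucosidase (4 nM final) with 400 uM 4-methylumbelliferyl-alpha-D-glucopyranoside in citrate buffer pH 5.0, 20 min at room temperature, stopped at pH 10; fluorescence 365/440 nm, compounds 0.7 nM–77 uM, AC50 from Hill fits.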

[19] = qHTS Assay for Identification of Small Molecule Antagonists for NFkB Signaling Pathway (AID 895; active = well fitted inhibition curve with a large enough effect in the signal ratio, with a control signal flat, not every such curve was filed as active; the % refers to the signal ratio; note: % is set by controls: 0 for no effect and ±100 for the full control effect)
Procedure, shortened: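 NFkB-bla ME-180 cervical carcinoma cells with beta-lactamase reporter under NFkB response element; compounds added, then TNF alpha at 10 pM final (EC50), 5 h at 37 C. LiveBLAzer substrate 2 h, room temperature; emission 460/530 nm at 405 nm excitation.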

[20] = qHTS screen for small molecules that inhibit ELG1-dependent DNA repair: Hit Confirmation in Cell-Based Luciferin Assay (AID 624247); note: % is set by controls: 0 for no effect and ±100 for the full control effect
Procedure, shortened: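 Here each well gets substrate reagent, then test compound or DMSO, then luciferase. Emitted light is measured with a CCD plate reader.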

[21] = molecular target: ATPase family AAA domain-containing protein 5 (Homo sapiens) (UniProt Q96QE3); assay: HTS assay for small molecules that inhibit ELG1-dependent DNA repair in human embryonic kidney (HEK293T) cells expressing luciferase-tagged ELG1: Hit Confirmation (AID 624248); conditions: HEK293T ELG1-luciferase levels, luminescence; cells co-treated with 5-fluorouridine; note: potency is the fitted concentration of half-maximal effect; nearly all actives have a fitted effect of over 55% in size
Procedure, shortened: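 Cells (2,000/well) received 5-Fluorouridine plus pin-transferred compound or DMSO and were incubated 16 hr at 37 °C, 5% CO2. Luciferase activity was read by ONE-Glo luminescence after 30 min at room temperature; inhibitors suppress the signal.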

[22] = molecular target: ATPase family AAA domain-containing protein 5 (Homo sapiens) (UniProt Q96QE3); assay: qHTS screen for small molecules that inhibit ELG1-dependent DNA repair in human embryonic kidney (HEK293T) cells expressing luciferase-tagged ELG1: Hit Confirmation using MMS Stimulated ELG1 (AID 624249); conditions: HEK293T luciferase-tagged ELG1 level; note: potency is the fitted concentration of half-maximal effect; nearly all actives have a fitted effect of over 60% in size
Procedure, shortened: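 Seed HEK293T ELG1-luc cells (2,000/well). Add compounds at ~5 h, then MMS to 10 µM final. Incubate 16 h. Measure luciferase using Amplight.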

[23] = qHTS screen for small molecules that inhibit ELG1-dependent DNA repair: Hit Confirmation with MMS Viability (AID 624251); conditions: Cell viability with MMS; note: potency is the fitted concentration of half-maximal effect; nearly all actives have a fitted effect of over 60% in size
Procedure, shortened: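 ELG1-luc HEK293T cells were plated, then about 5 h later received compounds by pin transfer plus MMS at 10 µM final. Viability was read by CellTiter-Glo luminescence after 16 h.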

[24] = molecular target: Luciferin 4-monooxygenase (Photinus pyralis) (UniProt P08659); assay: qHTS screen for small molecules that inhibit ELG1-dependent DNA repair: Hit Confirmation in Biochemical Luciferin Assay (AID 624253); note: % is set by controls: 0 for no effect and ±100 for the full control effect
Procedure, shortened: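 Compounds are tested directly on isolated Photinus pyralis luciferase, without cells. Enzyme is added to substrate already containing compound, and light output is captured by CCD imaging.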

C#C[C@@]1(O)CC[C@H]2[C@H]3CCC4=Cc5oncc5C[C@]4(C)[C@@H]3CC[C@@]21C
active: Potency [2] 12.6 µM
inactive: activity change, negative = inhibition [1] -22.8% [at 38 µM] | activity, negative = inhibition [3] 6.25% [at 38 µM] | Potency [4] > 46 µM | Potency [5] > 46 µM | Potency [6]

CCNc1ncc2nc(CCc3ccccc3)c(=O)n(C)c2n1
active: Potency [2] 2.51 µM | Potency [8] 1.58 µM | Potency [9] 2.51 µM
inactive: activity change, negative = inhibition [1] -11.6% | activity, negative = inhibition [3] -0.83% | Potency [4] > 9.22 µM | Potency [5] > 46 µM | Potency [6] | Potency [7]

Cc1ccccc1CNc1ncnc2c1ncn2[C@@H]1O[C@@H](CO)[C@H](O)[C@@H]1O
inactive: activity change, negative = inhibition [1] 0.479% [at 38 µM] | Potency [2] | activity change, negative = inhibition [10] 10.4% [at 38 µM] | Potency [4] > 46 µM | Potency [5] > 46 µM | Potency [11] | outcome [12] | outcome [13] | Potency [14] | outcome [15] | outcome [16] | outcome [17] | Potency [18]

OC[C@@H]1NC[C@@H](O)[C@H]1O
inactive: activity change, negative = inhibition [1] 0.107% [at 38 µM] | Potency [2] | activity, negative = inhibition [3] -5.61% [at 38 µM] | Potency [4] > 46 µM | Potency [5] > 46 µM | Potency [6] | Potency [11] | outcome [12] | Potency [19] | outcome [13] | outcome [16]
active: Potency [18] 12.6 µM

CNc1ncnc2c1ncn2[C@H]1C[C@@H](OP(=O)(O)O)[C@H](COP(=O)(O)O)O1
inactive: activity change, negative = inhibition [1] -5.54% [at 38 µM] | activity change, negative = inhibition [10] 5.84% [at 38 µM] | activity, negative = inhibition [3] -2.5% [at 38 µM] | Potency [4] > 46 µM | Potency [5] > 46 µM | Potency [11] | outcome [12] | outcome [13] | Potency [14] | outcome [15] | outcome [16] | outcome [17]

Cc1nnc(N/N=C/c2ccccn2)[nH]c1=O
active: Potency [21] 2.23 µM | Potency [22] 2.5 µM | Potency [23] 7.06 µM
inactive: outcome [20] | outcome [24]

COC(=O)[C@H]1[C@H]2C[C@H]3c4[nH]c5ccccc5c4CCN3C[C@@H]2CC[C@@H]1O
inactive: activity change, negative = inhibition [1] 3.48% [at 38 µM] and 8.69% [at 38 µM] | activity change, negative = inhibition [10] -14.1% [at 38 µM] | activity, negative = inhibition [3] 1% [at 38 µM] and -19.7% [at 38 µM] | Potency [6] | Potency [11] | outcome [12] | outcome [13] | outcome [16] | Potency [18]
